Source: PubChem BioAssay (NCATS)
Several values for one entry are separate records, joined by “and”; a condition that tells them apart may be missing. Equal entries are not always repeated. Records with an inconclusive call do not appear. Activity calls are given as the source filed them. Calls follow the shape of the dose curve; as a rule, active = well fitted cell-killing curve with a large enough effect; inconclusive = small, poorly fitted or top-dose-only effect; inactive = no such curve, though single readings can be large or run the other way.
% is scaled to controls: 0 for no effect and ±100 for the full control effect; potency is read from the fitted curve at half-maximal effect.

Experiment: qHTS of pediatric cancer cell lines to identify multiple opportunities for drug repurposing: Confirmatory screen for DAOY cells (AID 1347114); also: nearly all actives have a fitted effect of over 65% in size
Settings: DAOY medulloblastoma cells viability, cytotoxicity qHTS; series mostly up to 45.9 µM; activity change, negative = cytotoxic: at the top concentration
Text: Drug repurposing or repositioning has been offered as a strategy for drug development in oncology programs. This approach has special potential for childhood cancers and other rare or orphan diseases, where the expected return on new drug development has been a disincentive to pharmaceuticals.
In this project we exploit the poly-pharmacology of drugs to discover new indications via phenotypic screening of a panel of 19 well-characterized cell lines derived from solid tumors seen in children and adolescents. The goal is to identify approved drugs with previously unrecognized anticancer properties that has the potential to reveal new mechanisms and biological processes involved in carcinogenesis or drug resistance. We employed a titration-based paradigm (quantitative high-throughput screening or qHTS), where all compounds were tested at multiple concentrations for their effect on cell viability. Concentration-response curves (CRCs) were derived directly from the primary screen, and both potency and efficacy values were used to identify compounds with robust bioactivity profiles. We screened the NIH Chemical Genomics Center (NCGC) Pharmaceutical Collection (NPC) and Mechanism Interrogation Plate (MIPE) small molecule collections of approved and investigational compounds against these cell lines; and measured metabolically active cells after 48 hours of compound treatment as a proxy for cell viability.
Assay Submitter: Nathalia J. Martinez, National Center for Advancing Translational Sciences, National Institutes of Health, Rockville, MD, USA; email: natalia.martinez@nih.gov
[1] Shen, M et al. Quantitative high-throughput phenotypic screening of pediatric cancer cell lines identifies multiple opportunities for drug repurposing. Oncotarget 2017 Dec 19;9(4):4758-4772. PMID 29435139.
The cells were obtained from University of North Carolina (UNC), Pediatric Preclinical Testing Program (PPT), and Coriell Institute (CI).
qHTS cell viability assay:
Cells were assayed in growth media at a density of 500-1,000 cells/well. Five microliters of cells were dispensed into 1,536-well, white, solid-bottom, TC-treated plates (Greiner Bio One) using a multidrop dispenser and incubated at 37 degrees C, 5% CO2, under a humidified atmosphere for 5 hours. Twenty-three nanoliters of compounds and controls (neutral control DMSO or positive control bortezomib at final concentration of 2.3 µM) were subsequently transferred by Kalypsys pintool. For primary screens, the MIPE collection was tested at 11-point dilutions (final concentrations range from 0.78 nM to 46 µM) and the NPC collection at 8-point dilutions (final concentrations range from 0.59 nM to 46 µM). Compounds tested in follow-up screens were assayed at 11-point dilutions. Cells were incubated for 48 hours, followed by addition of 3 uL of CellTiter-Glo (Promega). After a 15 min incubation at room temperature, samples were analyzed for luminescence intensity using a ViewLux High-throughput CCD imager equipped with clear filters.
With `CCOC(=O)c1ccc(C#Cc2ccc3c(c2)C(C)(C)CCS3)nc1` the “activity change, negative = cytotoxic” value was -2.86% (inactive). For `COc1ccc(C(=O)CC(=O)c2ccc(C(C)(C)C)cc2)cc1`, the “activity change, negative = cytotoxic” value was -0.234% (inactive). For `C[C@@H]1C[C@H]2[C@@H]3CCC4=CC(=O)C=C[C@]4(C)[C@@]3(Cl)[C@@H](O)C[C@]2(C)[C@@]1(OC(=O)c1ccco1)C(=O)CCl`, the Potency was 10400 nM (active). In the case of `COc1cc2nc(N3CCCN(C)CC3)nc(NC3CCN(Cc4ccccc4)CC3)c2cc1OC`, the “activity change, negative = cytotoxic” value was -98% (inactive). For `Nc1nc(=S)c2[nH]cnc2[nH]1`, the Potency was 2.61 µM (active) and 1.47 µM (active). For `CCC(=O)O[C@]1(C(=O)CCl)[C@@H](C)C[C@H]2[C@@H]3CCC4=CC(=O)C=C[C@]4(C)[C@@]3(F)[C@@H](O)C[C@@]21C`, the “activity change, negative = cytotoxic” value was -8.53% (inactive). With `O=S(=O)(O)CCS` the “activity change, negative = cytotoxic” value was -4.66% (inactive). With `C[C@@H](CN1CC(=O)NC(=O)C1)N1CC(=O)NC(=O)C1` the “activity change, negative = cytotoxic” value was -9.37% (inactive). For `COc1nc(N)nc2c1ncn2[C@@H]1O[C@H](CO)[C@@H](O)[C@@H]1O`, the “activity change, negative = cytotoxic” value was 13% (inactive). With `S=P(N1CC1)(N1CC1)N1CC1` the “activity change, negative = cytotoxic” value was -7.87% (inactive). For `CCOC(=O)[C@H](CCc1ccccc1)N[C@H]1CS[C@H](c2cccs2)CN(CC(=O)O)C1=O`, the “activity change, negative = cytotoxic” value was 4.16% (inactive). In the case of `CC1CC2C3CCC4=CC(=O)C=C[C@]4(C)[C@@]3(F)[C@@H](O)C[C@]2(C)[C@@]1(O)C(=O)CO` (stereo partly specified), the “activity change, negative = cytotoxic” value was 7.92% (inactive). For `CC(C)NCC(O)c1ccc(NS(C)(=O)=O)cc1` (stereo unspecified), the “activity change, negative = cytotoxic” value was 6.92% (inactive). For `CC(C)(C)C(=O)OCOP(=O)(COCCn1cnc2c(N)ncnc21)OCOC(=O)C(C)(C)C`, the “activity change, negative = cytotoxic” value was -23.6% (inactive). For `COc1cc(NCc2ccc3nc(N)nc(N)c3c2C)cc(OC)c1OC`, the “activity change, negative = cytotoxic” value was -36.9% (inactive). With `COC(=O)Nc1nc2ccc(S(=O)c3ccccc3)cc2[nH]1` (stereo unspecified) the Potency was 928 nM (active). For `COC(=O)Nc1nc2ccc(Sc3ccccc3)cc2[nH]1`, the Potency was 928 nM (active). In the case of `Nc1nc(N)nc(-c2cc(Cl)ccc2Cl)n1`, the “activity change, negative = cytotoxic” value was -0.794% [at 97.2 µM] (inactive). With `CCCCOc1ccc(CC(=O)NO)cc1` the “activity change, negative = cytotoxic” value was -13.2% (inactive). With `CC(C)(C#N)c1cc(Cn2cncn2)cc(C(C)(C)C#N)c1` the “activity change, negative = cytotoxic” value was 11.1% (inactive). With `N=C(N)c1ccc(OCCCCCOc2ccc(C(=N)N)cc2)cc1` the Potency was 14700 nM (active). For `CS(=O)(=O)c1ccc([C@@H](O)[C@@H](CO)NC(=O)C(Cl)Cl)cc1`, the “activity change, negative = cytotoxic” value was -4.36% (inactive). With `Nc1[nH]c(=O)ncc1F` the “activity change, negative = cytotoxic” value was 1.22% (inactive). In the case of `CN(C)c1ccc(C(=C2C=CC(=[N+](C)C)C=C2)c2ccc(N(C)C)cc2)cc1`, the Potency was 737 nM (active). For `CNS(=O)(=O)CCc1ccc2[nH]cc(C3CCN(C)CC3)c2c1`, the “activity change, negative = cytotoxic” value was -6.7% (inactive). With `NC(=O)c1cccnc1` the “activity change, negative = cytotoxic” value was 7.48% (inactive). For `Nc1nc(F)nc2c1ncn2[C@@H]1O[C@H](CO)[C@@H](O)[C@@H]1O`, the “activity change, negative = cytotoxic” value was -15.2% (inactive). In the case of `COC(=O)Nc1nc2ccc(C(=O)c3ccccc3)cc2[nH]1`, the Potency was 928 nM (active). With `Cn1nnc2c(C(N)=O)ncn2c1=O` the “activity change, negative = cytotoxic” value was 31.6% (inactive). In the case of `COc1ccc(-c2ccc3cc(C(=O)O)ccc3c2)cc1C12CC3CC(CC(C3)C1)C2`, the “activity change, negative = cytotoxic” value was -15.3% (inactive). For `CC(C(=O)O)c1ccc2c(c1)CC(=O)c1ccccc1S2` (stereo unspecified), the “activity change, negative = cytotoxic” value was -3.4% (inactive). In the case of `COc1cc([C@@H]2c3cc4c(cc3[C@H](O)[C@H]3COC(=O)[C@H]23)OCO4)cc(OC)c1OC`, the Potency was 14.7 nM (active). For `O=NN(CCCl)C(=O)NC1CCCCC1`, the “activity change, negative = cytotoxic” value was 1.73% (inactive). With `CO[C@@]12[C@H](COC(N)=O)C3=C(C(=O)C(C)=C(N)C3=O)N1C[C@@H]1N[C@@H]12` the Potency was 14700 nM (active). In the case of `CNNCc1ccc(C(=O)NC(C)C)cc1`, the “activity change, negative = cytotoxic” value was 0.0594% (inactive). For `O=C(NCC1CN(c2ccc(N3CCOCC3=O)cc2)C(=O)O1)c1ccc(Cl)s1` (stereo unspecified), the “activity change, negative = cytotoxic” value was -16.1% (inactive).
